Inconclusive results are not listed. A call without a number means that no potency is given here. Calls of active or inactive are those of the source. The call rests on the fitted dose curve; in most records, active means well fitted cell-killing curve with a large enough effect; inconclusive means small, poorly fitted or top-dose-only effect; inactive means flat fitted curve, though single readings scatter.

Data on 15 molecules can be found in PubChem BioAssay (NCATS).

This assay in a line: qHTS assay to identify small molecule inhibitors of chordoma cells - UCH-2 (AID 1259356). Particulars: UCH-2 chordoma viability, CellTiter-Glo ATP luminescence, 48 h; series mostly up to 46.1 µM.
For the molecule `O=C(OCCN1CCCCC1)C(O)(c1ccccc1)c1ccccc1`, the Potency entry is “inactive”.
Under `COc1ccc(OC)c([C@@H](O)[C@H](C)N)c1` stands “inactive”.
As to `CC(=O)OO`, the Potency result was “inactive”.
Under `CCCCC[C@@H](O)C1C(=O)OC(C)[C@H](O)/C=C/C=C/C=C/C=C/C=C(\C)C(O)C(O)C(O)C[C@H](O)C[C@H](O)C[C@H](O)C[C@H](O)C[C@@H]1O` (stereo not given in full) stands “inactive”; under `C[C@H]1CC[C@]2(NC1)O[C@H]1C[C@H]3[C@@H]4CC[C@H]5C[C@@H](O)CC[C@]5(C)[C@H]4CC[C@]3(C)[C@H]1[C@@H]2C`, “inactive”.
Take `CCC/C=C/C=C/C(=O)O[C@H]1/C(=C/C(=O)OC)C[C@H]2C[C@H]([C@@H](C)O)OC(=O)C[C@H](O)C[C@@H]3C[C@H](OC(C)=O)C(C)(C)[C@](O)(C[C@@H]4C/C(=C/C(=O)OC)C[C@H](/C=C/C(C)(C)[C@]1(O)O2)O4)O3`: the Potency result is “inactive”.
Under `O=c1ccc2cc(O[C@@H]3O[C@H](CO)[C@@H](O)[C@H](O)[C@H]3O)c(O)cc2o1` stands “inactive”; under `ClC(Cl)(Cl)Cl`, “inactive”; under `Oc1cc(Cl)c(Cl)cc1Cl`, “inactive”.
On to `S=C(S)N1CCNCC1`, for which the Potency entry was “inactive”.
Take `CCC1(c2ccccc2)C(=O)NC(=O)N(C(=O)c2ccccc2)C1=O` (stereo not given): the Potency result is “inactive”.
For the molecule `OC[C@@H](O)[C@H]1O[C@@H]2O[C@@H](C(Cl)(Cl)Cl)O[C@@H]2[C@H]1O`, the Potency result is “inactive”.
Under `CCCC(C)(COC(N)=O)COC(=O)NC1CC1` (stereo not given) stands “inactive”.
To `O=C(C[C@@H]1NCCC[C@H]1O)Cn1cnc2cc(Br)c(Cl)cc2c1=O` belongs “inactive”; to `CC(=O)O[C@H]1CC[C@H]2[C@@H]3CCC4=CC(=O)CCC4=C3C=C[C@]12C`, “inactive”.
